These results are taken from PubChem BioAssay (Tox21).

Several values for one entry are separate records, joined by “and”; a condition that tells them apart may be missing. Identical values can stand only once. Records with an inconclusive call do not appear. A call without a number means that no potency is given here. Activity calls are given as the source filed them. Calls come from the whole dose curve; as a rule, active = well fitted cell-killing curve with a large enough effect in the repeat runs; inconclusive = weak or mixed curves, or effect the other way; inactive = flat fitted curve, though single readings scatter.
Potency is the fitted concentration of half-maximal effect.

A short description of the test: qHTS assay to identify small molecule agonists of the estrogen receptor beta (ER-beta) signaling pathway - cell viability counter screen (AID 1259380). Note: nearly all actives have a fitted effect of over 30% in size. Conditions: ER-beta-bla HEK293T viability, CellTiter-Glo luminescence, 16 h; series mostly up to 92.4 µM. The method, boiled down:
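Viability of ER-beta-UAS-bla HEK293T cells was determined by CellTiter-Glo luminescence following 16 hr treatment with test compounds at 37C.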
For `CCCCCCCCCCCCCCn1cc[n+](C)c1`, the Potency was 30.7 µM (active) and 60.4 µM (active).

With `O=c1c2ccccc2c(=O)c2c1cc(Cl)c1[nH]c3c([nH]c12)c(Cl)cc1c(=O)c2ccccc2c(=O)c13`, the Potency entry is “inactive”.

As for `CC(Cc1ccc(OCC(=O)O)cc1)NCC(O)c1csc(C(F)(F)F)n1` (centres undefined), the Potency entry was “inactive”.

Take `CCC(C)Br` (centres undefined): the Potency result was “inactive”.

As for `O=[N+]([O-])c1ccccc1-c1ccccc1`, the Potency entry is “inactive”.

In the case of `CCN(CC)C(=S)S`, the Potency is 6.08 µM (active) and 9.69 µM (active).

For `Cc1c([N+](=O)[O-])c(C)c([N+](=O)[O-])c(C(C)(C)C)c1[N+](=O)[O-]`, the Potency was 27.3 µM (active).

On to `CC(=O)[O-].CC(=O)[O-].CC(=O)[O-].[Cr+3]`, for which the Potency entry is “inactive”.

Consider `CCCCON=O`, for which the Potency entry was “inactive”.

`C[C@@H]1CC2=CC(=O)CC[C@@H]2[C@H]2CC[C@@]3(C)[C@@H](CC[C@]3(C)O)[C@@H]21`: the Potency entry is “inactive”.

`CCNS(=O)(=O)C(F)(F)C(F)(F)C(F)(F)C(F)(F)C(F)(F)C(F)(F)C(F)(F)C(F)(F)F`: the Potency is 23.3 µM (active).

`OCC(Br)CBr` (centres undefined): the Potency entry was “inactive”.

With `[O]=[Cr][O][Cr]=[O]`, the Potency result is “inactive”.

Turning to `CC(=O)[O-].CC(=O)[O-].O.O.[Zn+2]`, the Potency result was “inactive”.

On to `CN1C(=O)[C@@H](NC(=O)c2cc3ccccc3[nH]2)N=C(c2ccccc2)c2ccccc21`, for which the Potency result is “inactive”.

With `CN(C)c1ccc(N)cc1`, the Potency is 11.9 µM (active).

With `CCN(CC)CCN1C(=O)CN=C(c2ccccc2F)c2cc(Cl)ccc21`, the Potency result was “inactive”.

`CC(=O)C(Cl)C(=O)N(C)C` (centres undefined): the Potency entry was “inactive”.

As for `CCC(C)Nc1c([N+](=O)[O-])cc(C(C)(C)C)cc1[N+](=O)[O-]` (centres undefined), the Potency result was “inactive”.

`CCn1cc[n+](C)c1` (tested in a mixture with another compound): the Potency entry is “inactive”.

Consider `CCC1COC(Cn2cncn2)(c2ccc(Cl)cc2Cl)O1` (centres undefined), for which the Potency entry was “inactive”.

As to `O=[N+]([O-])c1ccc(CCl)cc1`, the Potency entry was “inactive”.

Turning to `CC(C)N(C(=O)SC/C(Cl)=C/Cl)C(C)C`, the Potency result was “inactive”.

Take `O.O.O.O=C([O-])[C@H]([O-])[C@@H]([O-])C(=O)[O-].O=C([O-])[C@H]([O-])[C@@H]([O-])C(=O)[O-].[K+].[K+].[Sb+3].[Sb+3]`: the Potency result was “inactive”.

For the compound `COc1ccc(Cc2nccc3cc(OC)c(OC)cc23)cc1OC`, the Potency entry was “inactive”.

Take `CC(C)N(C(=O)CCl)c1ccccc1`: the Potency is 54.5 µM (active) and 27.3 µM (active).

Consider `N#Cc1ccc(N(CC(N)=O)CC(F)(F)F)cc1C(F)(F)F`, for which the Potency result is “inactive”.

Regarding `ClC1=C(Cl)[C@]2(Cl)[C@@H]3[C@H]4C[C@H]([C@@H]5O[C@H]45)[C@@H]3[C@@]1(Cl)C2(Cl)Cl`, the Potency entry is “inactive”.

For the compound `CC(=O)[O-].CC(=O)[O-].CC(=O)[O-].[Sb+3]`, the activity change, negative = cytotoxicity was 2.42% [at 3.32 µM] (inactive).
